Assay outcomes deposited in PubChem by several laboratories.
Shown are actives, neighbours in structure and some others; about 2.4% of the full set was active somewhere.
Hck Nef HTS: blocks Nef-activated human Hck kinase; P08631; Recombinant Hck-YEEI plus Nef, Z-Lyte FRET kinase assay; inhibition, % at 20 µM; actives 0.68% (n = 220,000); AID 463187;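 active = Hck-Nef kinase inhibition above about 50%, limit read from the data; inactive = inhibition below that limit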
Arbovirus inh: antivirals against arbovirus infection | arbovirus infection cell-based antiviral screen | inhibition, % at 10 µM | actives 0.37% (n = 200,000); in the data active = inhibition above about 30%
p97 ATPase inh: blocks human p97 ATPase activity. recombinant p97 ATPase, Kinase-Glo ATP luminescence, 3 h. inhibition, % at 8 µM. actives 0.42% (n = 220,000). AID 1481; in the data active = inhibition above about 15%
EP2 modulator: modulates human prostaglandin E2 receptor EP2 signaling. P43116. EP2-expressing cells, cAMP HTRF FRET, PGE2 co-stimulation. induction, % at 25 µM. actives 0.83% (n = 260,000). AID 940;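 active = compounds whose cAMP rise, as percent of the full-agonist control response, exceeds 60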;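 also: rat C6 glioma line stably carrying human EP2 under a CMV promoter; the protocol text gives 20 µM as final concentration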
Target sequence (P43116 whole entry, looked up): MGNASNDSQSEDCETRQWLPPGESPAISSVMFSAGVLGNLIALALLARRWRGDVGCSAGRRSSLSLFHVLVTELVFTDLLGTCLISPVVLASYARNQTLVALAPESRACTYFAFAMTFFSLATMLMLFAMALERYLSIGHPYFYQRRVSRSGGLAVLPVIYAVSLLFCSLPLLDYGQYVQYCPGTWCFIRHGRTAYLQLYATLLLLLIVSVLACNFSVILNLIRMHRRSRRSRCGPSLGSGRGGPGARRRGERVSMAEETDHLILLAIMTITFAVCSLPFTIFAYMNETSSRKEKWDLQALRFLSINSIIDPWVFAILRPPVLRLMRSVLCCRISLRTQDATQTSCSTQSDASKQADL
EP2 antag: EP2 receptor (human) inhibition | P43116 | C6 glioma cells expressing human EP2, cAMP TR-FRET; cells stimulated with saturating PGE2 | inhibition, % at 25 µM | actives 0.52% (n = 260,000) | AID 1422;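 active = percent inhibition above 40 after rounding to a whole number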;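 also: rat C6 glioma host cells with rolipram phosphodiesterase inhibitor present; the protocol text gives 20 µM as final concentration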
Each line names hits and unclear results; the compound was inactive in the other large screens; ! = a repeat was not active.

O=C(Nc1ccc(-c2noc(CCc3ccccc3)n2)cc1)c1cccnc1	EP2 antag 76
CCOC(=O)c1sc(Nc2ccc(C)cc2C)nc1C	EP2 modulator 64
CN1CCN(C(=O)c2ccc(CSc3nc4ccncc4n3Cc3ccc(F)cc3)cc2)CC1	p97 ATPase inh 16
CN1[C@@H]2CC[C@H]1CC(OC(c1ccccc1)c1ccccc1)C2 (stereo partly specified)	EP2 antag 57 (no result: Hck Nef HTS, Arbovirus inh, p97 ATPase inh)
Cc1nn(C)cc1CN(C)Cc1ccc(OCC(O)CN2CCCCC2)cc1 (stereo unspecified)	Arbovirus inh 34
COc1ccc(/C=C/C(=O)NCCn2c(C)cc3ccccc32)cc1OC	EP2 antag 114
COc1ccc(/C=C/C(=O)Nc2cc(C(F)(F)F)ccc2Cl)cc1OC	Arbovirus inh 32
CC(C)Oc1nc(-c2ccccc2Cl)nc2ccccc12	none (no result: Arbovirus inh)
COc1ccc(/C=C/C(=O)c2cc(O)ccc2O)cc1	EP2 antag 50 (no result: Hck Nef HTS, Arbovirus inh, p97 ATPase inh)
COCCNCC(=O)Nc1cc(C)on1	none (no result: Hck Nef HTS, Arbovirus inh, p97 ATPase inh)
COc1cccc(C(=O)Nc2ccc(-c3nc4ccccc4o3)c(O)c2)c1	none
O=C(O)c1ccccc1CSc1ccccn1	Arbovirus inh 32
CC(C)c1cc2cccnc2n1CCc1noc(CN2CCC(O)CC2)n1	none (no result: Hck Nef HTS, Arbovirus inh, p97 ATPase inh)
COc1ccc2c(c1)cc(C)c1nn(CC(N)=O)c(=O)n12	EP2 modulator 84 (no result: Hck Nef HTS, Arbovirus inh, p97 ATPase inh)
Cn1c(N2CCC(C(=O)Nc3ccc(F)cc3)CC2)nc2ccccc21	none (no result: Hck Nef HTS, Arbovirus inh, p97 ATPase inh, EP2 antag)
Cc1ccc(-n2cccc2/C=C2/C(=N)N3C(=NC2=O)SN=C3S(C)(=O)=O)cc1	Arbovirus inh 47
O=C(NNC(=S)NC(=O)c1cccnc1)c1ccccc1	none
CCn1c(SCC(=O)Nc2ccc(OC)cc2N)nnc1-c1ccc(Cl)cc1	none (no result: Hck Nef HTS, Arbovirus inh, p97 ATPase inh)
COc1ccc(Cn2nnnc2C(c2cc3cc(OC)ccc3[nH]c2=O)N2CCN(C)CC2)cc1 (stereo unspecified)	none (no result: Hck Nef HTS, Arbovirus inh, p97 ATPase inh)
Oc1cccc(/C=N/N2CCN(C3c4ccccc4-c4ccccc43)CC2)c1	none (no result: Arbovirus inh)
COC(=O)c1scc(C)c1N/N=C(\C)c1ccc(F)cc1	EP2 modulator 61
CCn1c(=O)n(CC(=O)NCc2ccc(OC)cc2)c2cccnc21	none (no result: Hck Nef HTS, Arbovirus inh, p97 ATPase inh)
C(=N\N1CCN(C2c3ccccc3-c3ccccc32)CC1)/c1ccncc1	EP2 modulator 61
CCN(CC)c1ccc(/C=c2\sc3nnc(-c4ccccc4Cl)n3c2=O)cc1	none
COc1ccc(NC(=O)C(=O)N/N=C/c2cc(C)n(-c3cccc(Cl)c3Cl)c2C)c(OC)c1	Arbovirus inh 32
CCOC(=O)c1ccc(NC(=O)CSc2nc3cc4c(cc3cc2C#N)OCCO4)cc1	EP2 modulator 83 (no result: Hck Nef HTS, Arbovirus inh, p97 ATPase inh)
O=C(Nc1ccc2nc(-c3ccccc3)oc2c1)c1ccco1	EP2 antag 42!
CCOC(=O)C1CCCN(Cc2c(Cl)cccc2Cl)C1 (stereo unspecified)	EP2 modulator 61
CCOc1cccc(CNc2ccc(O)cc2)c1OCc1ccc(Cl)cc1Cl	none (no result: EP2 antag)
COc1cc(/C=C2\SC(=O)N(CCNC(=O)c3sc4cc(F)ccc4c3Cl)C2=O)cc(OC)c1OC	Hck Nef HTS 55
COc1ccc(OC)c(-c2csc(N(CCCN3CCOCC3)C(=O)c3ccccc3)n2)c1	none (no result: Hck Nef HTS, Arbovirus inh, p97 ATPase inh)
Fc1ccccc1COc1ccc2ccccc2c1CNc1nn[nH]n1	Arbovirus inh 31
COc1ccc(-c2nc(-c3cccc([N+](=O)[O-])c3O)cc(=O)o2)cc1OC	none
CSc1ncc(C(=O)Nc2nc(-c3c[nH]c4cc(C)ccc34)cs2)cn1	none (no result: Hck Nef HTS, Arbovirus inh, p97 ATPase inh)
CN(C)CCCNc1ncnc2scc(-c3ccccc3)c12	none
CCNC(=S)N(Cc1cccs1)Cc1cc2cc(C)cc(C)c2[nH]c1=O	none (no result: Hck Nef HTS, Arbovirus inh, p97 ATPase inh)
COc1ccc(/C=C/C(=O)Nc2ccccc2C(=O)O)cc1	Arbovirus inh 51
COC(=O)C1=C(C)NC(C)=C(C(=O)OC)C1c1ccc(-c2ccccc2)o1	none (no result: Hck Nef HTS, Arbovirus inh, p97 ATPase inh)
COCCNC(=S)N(Cc1cc2cc(OC)ccc2[nH]c1=O)C1CCCC1	none (no result: Hck Nef HTS, Arbovirus inh, p97 ATPase inh)
O=S(=O)(c1ccc(S(=O)(=O)N2CCN(c3ccccc3F)CC2)cc1)N1CCCC1	none (no result: Hck Nef HTS, Arbovirus inh, p97 ATPase inh)
CCn1ncc2c3sc(C)cc3n(Cc3cccc(OC)c3)c2c1=O	none (no result: Hck Nef HTS, Arbovirus inh, p97 ATPase inh, EP2 antag)
O=C(N/N=C/c1coc2ccccc2c1=O)c1cccc([N+](=O)[O-])c1	none
Clc1ccc(Cn2cc(/C=N/n3cnnc3)c3ccccc32)cc1	none
CC(C)(C)c1ccc(N/N=C(\C#N)S(=O)(=O)C(C)(C)C)cc1	Arbovirus inh 34
COc1ccc(-c2ccc(SCC(=O)NCc3cccs3)nn2)cc1OC	none (no result: Hck Nef HTS, Arbovirus inh, p97 ATPase inh)
CCC(C)(C)NC(=O)C(c1ccc(C)o1)N(C(=O)c1csnn1)c1cccc(C)c1 (stereo unspecified)	none (no result: Hck Nef HTS, Arbovirus inh, p97 ATPase inh)
CC(C)C1C(C#N)=C(N)Oc2n[nH]c(-c3cccs3)c21 (stereo unspecified)	none
O=S(=O)(c1ccc(Cl)cc1)c1cnc(-c2cccnc2)nc1-c1ccccc1	none
CS(=O)(=O)C1=NSC2=NC(=O)/C(=C\c3cccn3-c3ccccc3Cl)C(=N)N21	Arbovirus inh 51
COc1cc(/C=C2/C(=O)c3cccc([N+](=O)[O-])c3C2=O)c(Br)cc1O	EP2 antag 49
C[C@@]12CC[C@@H]3[C@H](CC=C4C[C@@H](O)CC[C@@]43C)[C@H]1CC[C@H]2N(CCO)CCO	EP2 antag 49 (no result: Hck Nef HTS, Arbovirus inh, p97 ATPase inh)
Cc1ccccc1S(=O)(=O)Nc1ncnc2scc(-c3ccccc3)c12	Arbovirus inh 58
CC(=O)N1c2ccccc2C2(O)N=C(C)SC12 (stereo unspecified)	EP2 antag 42
COc1ccc(/C=C/C(=O)Nc2ccccc2C(=O)O)cc1OC	Arbovirus inh 58
CCC(=O)Oc1ccc2c(C)cc(=O)oc2c1C(=O)CC	Hck Nef HTS 154 (not shown: Arbovirus inh)
CC(Nc1nc(-c2ccccc2O)nc2ccccc12)c1ccccc1 (stereo unspecified)	EP2 modulator 70 (no result: Arbovirus inh)
CC1(C)Oc2ccc(S(=O)(=O)N3CCC(O)CC3)cc2NC1=O	none (no result: Hck Nef HTS, Arbovirus inh, p97 ATPase inh)
Cc1ccc(S(=O)(=O)Oc2cc(S(=O)(=O)O)cc3cc(S(=O)(=O)O)cc(N)c23)cc1	EP2 antag 61 (no result: Hck Nef HTS, Arbovirus inh, p97 ATPase inh)
Cn1c(Oc2ccccc2NCc2cc(Br)ccc2O)cc(=O)n(C)c1=O	Arbovirus inh 32 (no result: EP2 antag)
Cc1[nH]c2c(C)cccc2c1CCNC(=O)c1ccc2c(c1[N+](=O)[O-])C(=O)c1ccccc1C2=O	p97 ATPase inh 15
CCOC(=O)c1c(NC(=S)NC(=O)c2cccnc2)sc2c1CCCCC2	none (no result: Hck Nef HTS, Arbovirus inh, p97 ATPase inh)
CSc1nc2ccc(NS(=O)(=O)c3ccc4c(c3)OCCO4)cc2s1	Arbovirus inh 32
O=C1COc2ccc(N3C(=O)C=CC3=O)cc2N1	EP2 antag 46
CC(C)[C@@H](Cn1nc(-c2cccs2)ccc1=O)NC(=O)c1cc2ccccc2oc1=O	none (no result: Hck Nef HTS, Arbovirus inh, p97 ATPase inh, EP2 antag)
COc1cccc(-n2c(C)cc(/C=C3/C(=N)N4C(=NC3=O)SN=C4S(C)(=O)=O)c2C)c1	Arbovirus inh 40
Cc1nn(CC2CC2)c(=O)c2cc3occc3n12	none (no result: Hck Nef HTS, Arbovirus inh, p97 ATPase inh)
Cc1cccc(C)c1NC(=O)C(C)Sc1nnc2c(n1)[nH]c1ccccc12 (stereo unspecified)	none (no result: Hck Nef HTS, Arbovirus inh, p97 ATPase inh)
CCc1cc(C(=O)O)c(NC(=O)/C=C/c2ccc(OC)cc2)s1	none (no result: Arbovirus inh)
CC(C)(C)OC(=O)[C@H]([C@@H]1N[C@@H](C(=O)O)C(C)(C)S1)N1C(=O)c2ccccc2C1=O	EP2 antag 42 (no result: Hck Nef HTS, Arbovirus inh, p97 ATPase inh)
